PubChem BioAssay AID873 (PCMD, 2007)
About 1,300 (0.62%) of roughly 210,000 compounds were called active. The full list was thinned out, with actives kept by preference. Unmarked numbers belong to inactive results.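 Rule for the calls: active = inhibition of 40% or more; inactive = the rest.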

Target: Kallikrein-5 (Homo sapiens) (UniProt Q9Y337)
Test: human KLK5 protease inhibitors, primary screen, biochemical, 1536-well (AID 873);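 note: 0% = enzyme controls without compound and 100% = no-enzyme blanks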
Details: recombinant hK5, fluorogenic AMC substrate cleavage; at 5 µM; active compounds read high

Kallikrein-5 (Homo sapiens), sequence (Q9Y337 67-293 limits assumed): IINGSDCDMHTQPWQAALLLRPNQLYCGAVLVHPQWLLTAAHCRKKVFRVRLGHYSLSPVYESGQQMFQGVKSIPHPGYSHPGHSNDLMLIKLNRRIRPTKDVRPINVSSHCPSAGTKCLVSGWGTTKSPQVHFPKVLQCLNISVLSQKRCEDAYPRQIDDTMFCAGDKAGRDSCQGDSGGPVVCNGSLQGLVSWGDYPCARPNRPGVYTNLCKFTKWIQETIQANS

Compound	inhibition
Cn1c2c(c(=O)n(C)c1=O)[C@@H]1c3c(ccc4ccccc34)OC[C@@H]1CO2	21.4%
NC(=O)N1CCc2ccccc21	-6.77%
C=CCN(C(=O)Nc1ccc2c(c1)nc(C)n2C)c1ccccc1	41% (active)
CS(=O)(=O)N(CC(=O)Nc1ccc(F)cc1F)c1cccc([N+](=O)[O-])c1	62.8% (active)
O=c1c2c3c(sc2n(CCN2CCCC2)c(=O)n1Cc1ccccc1)CCCCC3	8.67%
COc1cc(C(=O)N2CCN(C/C=C/c3ccccc3)CC2)cc(OC)c1C	46.4% (active)
Nc1ccc2nn(-c3ccc(Cl)cc3)nc2c1	-10.3%
O=C(CN1CCN(Cc2ccccc2)CC1)NC(c1ccccc1)c1ccccc1	-1.99%
C=CCNC(=S)N/N=C/c1ccc(C)s1	-12.8%
Cc1nc(COc2cccc(Cl)c2)sc1C(=O)/C=C/N(C)C	0.93%
CCOc1ccc(/C(O)=C2\C(=O)C(=O)N(c3ccc(OC)cc3)C2c2ccccc2[N+](=O)[O-])cc1 (stereo unspecified)	-0.1%
COc1cc2c(cc1OC)C(/C=C/c1ccco1)=NCC2	4.43%
COc1cccc(N(CC(=O)Nc2cccc(F)c2)S(C)(=O)=O)c1	2.06%
COc1ccc(N2CCC(CNC(=S)Nc3c(C)cccc3C)C2)cc1 (stereo unspecified)	-0.97%
O=C(Nc1ccc(Cl)cc1)Nc1ccc(Oc2cccnc2)nc1	62.9% (active)
CCCOc1ccc(C(=O)NCCc2ccccc2)cc1	-7.86%
Cc1ncn2cc(-c3ccc(Cl)cc3Cl)[nH]c(=O)c12	63% (active)
NC(=O)Cc1ccc2c(c1)[nH]c1ccccc12	49.5% (active)
COc1ccc(OC)c(-n2c(-c3ccn[nH]3)n[nH]c2=S)c1	-4.85%
COc1cc(NS(=O)(=O)c2ccccc2)ccc1-n1nc(C)cc1C	-1.07%
CC(C)CNc1ncnc2c1cnn2Cc1ccc(Cl)cc1	-1.93%
O=C(NCC1CCCO1)/C(=C\c1ccco1)NC(=O)c1ccccc1 (stereo unspecified)	-1.75%
CCCc1ccc(C(=O)[C@@H]2[C@@H](C(C)=O)N3c4ccc(F)cc4C=C[C@@H]3[C@@]23C(=O)Nc2ccccc23)cc1	3.66%
COc1ccc2oc(C)c(NC(C)=O)c2c1	-13.5%
Cc1ccc(OCC(O)CN2CCN(CC(O)COc3ccc(C)cc3Cl)CC2)c(Cl)c1 (stereo unspecified)	45.3% (active)
C=CCc1ccc(OCC(O)CN2CCN(Cc3ccccc3)CC2)c(OC)c1 (stereo unspecified)	-1.55%

Compound	inhibition
COc1cc(C)nc(N2CCCC(C(=O)NCC(C)C)C2)n1 (stereo unspecified)	61.5% (active)
O=C(CS(=O)(=O)c1cn(Cc2ccc(Cl)cc2)c2ccccc12)N1CCOCC1	47% (active)
Cc1cccc(N(C)C(=O)c2cc3c(=O)[nH]c4ccc(C)cc4c3s2)c1	1.34%
Cc1ccc(N2C(=O)CC(Nc3cccc4ccccc34)C2=O)cc1 (stereo unspecified)	0.34%
COc1ccc(OC)c(NC(=O)N[C@H](Cc2ccccc2)C(=O)NN)c1	-9.7%
O=C(Nc1ccc(Br)cn1)c1ccc([N+](=O)[O-])o1	-4.1%
Cc1ccc(Oc2cnn(-c3ccccc3)c(=O)c2Br)cc1	-20.9%
Cc1ccccc1NC(=O)C(C)c1ccc(-c2ccccc2)c(F)c1 (stereo unspecified)	1.97%
Cc1nc(-c2ccc(Cl)cc2)sc1C1(C)CC(c2ccccc2F)=NO1 (stereo unspecified)	2.17%
COC(=O)c1sc(C(F)(F)F)c(-c2ccccc2)c1S(=O)(=O)N(C)C	0.56%
Cc1ccc(NNC(=O)C2CCC2)cc1C	-0.44%
CC(C)=C(NC(=O)c1ccccc1)C(=O)N/N=C(\C)c1ccccc1O	48.4% (active)
COn1c(-c2ccc(Cl)cc2Cl)nc2ncccc21	-1.75%
S=c1nc2ccccc2c2nc(-c3cccnc3)[nH]n12	-1%
CCc1cc(CNC(=O)CC2C(=O)NCCN2Cc2ccccc2C(F)(F)F)on1 (stereo unspecified)	-3.44%
COc1ccc(N=C(C)c2sc3ccccc3c2O)cc1	2.85%
COCCNC(=O)Cn1cc(C(=O)c2cccs2)c2ccccc21	-5.68%
Cn1c2c(c(=O)n(C)c1=O)C1c3ccccc3OCC1C(C)(C)O2 (stereo unspecified)	-2.4%
CNC(=O)NC(=O)C(C)N1CCN(C/C=C/c2ccccc2)CC1 (stereo unspecified)	-1.97%
COc1cccc(NC(=O)c2ccc(S(=O)(=O)N(C)C)cc2)c1	58.8% (active)
COc1cccc(NC(=O)c2ccccc2SC)c1	-2.44%
COc1ccc(C(C(=O)NC(C)(C)C)N(C(=O)Cn2nnc3ccccc32)c2ccc(C(C)=O)cc2)cc1O (stereo unspecified)	-4.08%
O=C(Nc1ccccc1-c1nnn(CC(=O)N2CCN(c3ccccc3)CC2)n1)c1cccs1	8.06%
COc1cccc(C2Nc3cccc4cccc(c34)N2)c1	-0.21%
COC(=O)c1nc(NC(=O)c2ccccc2)n[nH]1	45% (active)
Cc1c(C(=O)N/N=C/c2ccccc2)[nH]c2c([N+](=O)[O-])cccc12	7.11%

Compound	inhibition
CS(=O)(=O)n1nc(-c2ccco2)nc1N	-7.61%
Cc1nc2cc(NC(=O)Nc3cccc(F)c3)ccc2n1C	17%
Cc1ccc(Nc2nc(N)nc(CN3CCN(Cc4ccccc4)CC3)n2)cc1Cl	-2.25%
CN1CCN(S(=O)(=O)c2cccc(C(=O)O)c2)CC1	-1.38%
OC(CNCc1ccc2c(c1)OCO2)COc1ccccc1 (stereo unspecified)	2.06%
O=C(O)CCCC(=O)Nc1ccc(Oc2cccc(C(F)(F)F)c2)nc1	-2.65%
O=C(O)CCCCCCCCCC[n+]1ccccc1	-3.11%
O=C(Nc1ccc(Oc2ccccc2)cc1)c1ccco1	69.2% (active)
CC(C)c1nc(SCC(=O)NC(=O)NC(C)(C)C)n[nH]1	-0.71%
CC1(C)CCSC(/C=C/c2ccccc2)=N1	-4.94%
O=C(CNCCC1=CCCCC1)Nc1ccccc1N1CCCCCC1	-0.35%
COCCCNC(=O)c1ccc2c(c1)ncn2-c1ccccc1OC	-11.7%
CC12CN(NC(=O)c3ccc(Cl)cc3)C3(C#N)CC1CCC23C (stereo unspecified)	78.4% (active)
O=c1c(/C=N/O)coc2ccc(Cl)cc12	3.19%
C=CCN(c1ccccc1C(=O)NCC(=O)OCC)S(=O)(=O)c1ccc(C)cc1	-3.06%
Cc1cc(C(=O)NCCc2ccc(Cl)cc2)n(-c2ccccc2)n1	0.87%
Cc1cccc(C)c1Nc1c(-c2ccccc2O)nc2ncccn12	-0.27%
COc1cccc(NC(=O)C(C)Oc2ccccc2)c1 (stereo unspecified)	15.3%
O=C(O)CCn1cc(/C=C/C(=O)c2ccc(Cl)cc2)c(-c2cccc(Br)c2)n1	121% (active)
O=C(O)Cc1ccc(-c2ccccc2)cc1	-3.86%
Brc1ccc2ncnc(NCc3cccnc3)c2c1	-4.89%
CCN1CCN(CCCCOc2ccccc2F)CC1	-9.3%
Cc1nc(SCC(=O)N2CCc3ccccc3C2)c2c(C)c(C)sc2n1	59.1% (active)
CCOc1ccccc1N1CN(Cc2ccccc2)CNC1=S	-6.7%
COc1cc(C(=O)N2C(=O)c3cccc(N)c3C2=O)cc(OC)c1OC	-10.2%
O=C(CS(=O)(=O)c1cn(Cc2cccc(F)c2)c2ccccc12)N1CCCCC1	-11.7%

Compound	inhibition
CCOC(=O)/C(C#N)=C/c1cn(CCC(=O)O)nc1-c1ccc(Br)cc1	0.91%
O=C(CSc1ccccc1)Nc1ccc(NC(=O)c2ccco2)cc1	-26.9%
Cc1cc(=O)oc2cc(OCC(=O)Nc3nnc(C4CC4)s3)ccc12	5.43%
C(=C\c1ccccc1)/CSc1nnc(-c2cccnc2)n1Cc1ccco1	59.8% (active)
C=CCn1c(SCCOc2ccc(OC)cc2)nnc1C(NC(=O)c1ccc(OC)cc1)C(C)C (stereo unspecified)	2.79%
O=C(NCCc1csc(-c2ccccc2)n1)c1ccccc1F	0.78%
Cc1coc2cc3oc(=O)c(CCC(=O)O)c(C)c3cc12	-1.04%
O=S(=O)(NCc1ccco1)c1cnc(Cl)c(Cl)c1	18.9%
C/C(Cc1ccccc1)=N\NC(=O)CNC(=O)c1ccc2c(c1)OCCO2	-2.98%
COc1ccc(-c2noc(CSc3ccc(C)cc3)n2)cc1	55.4% (active)
COc1cc(OC)cc(/C(N)=N/O)c1	-2.69%
Cc1onc(NC(=O)c2ccc([N+](=O)[O-])o2)c1Br	47.1% (active)
Cc1cc(F)ccc1NC(=O)C(C)n1c2ccccc2c2nc(=O)cc(C)n21 (stereo unspecified)	0.22%
COc1cccc(NC(=O)CS(=O)(=O)c2cn(CC(=O)N3CCOCC3)c3ccccc23)c1	-2.04%
CS(=O)(=O)c1ccc(Cl)c(NC(=O)Nc2ccccc2)c1	15.8%
Cc1nnc(SCC(=O)N2CCOCC2)[nH]c1=O	-13.7%
COC(=O)c1ccc(NC(=O)c2ccco2)cc1	-16.9%
O=C(Nc1ncccn1)c1cccs1	-0.12%
CCN1CCN(c2nc(Nc3cccc(F)c3)nc(N)c2[N+](=O)[O-])CC1	1.83%
Cc1ccc(-c2csc(-c3cc(C)on3)n2)cc1	44.8% (active)
COc1ccc(-c2noc(CN(C)S(=O)(=O)c3ccc(C)cc3)n2)cc1	1.11%
Cc1cccc(NC(=S)NC23CN4CN(CN(C4)C2)C3)c1	44.6% (active)
COc1ccccc1N1CCN(Cc2ccc(OC)c3ccccc23)CC1	-4.66%
